These results are taken from PubChem BioAssay (NCI).

This is part of a sample that, as a whole, favours compounds with a hit. Of some 83,000 tested, about 20% had one in any assay.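 Plates (96-well) were seeded with cells, treated with compound at one concentration, and incubated for 48 hours before percent growth was determined.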 A number with no mark means an inactive call. The source made the active and inactive calls. The calls were made as follows: active = growth percent below 10; inactive = the rest.

Test systems include NCI-H23 lung; NCI-H226 lung; NCI-H322M lung; HOP-62 NSCLC; NCI-H460 lung; HOP-92 NSCLC; NCI-H522 lung; A549/ATCC NSCLC; 786-0 renal; COLO 205 colon; DU-145 prostate; K-562 leukemia; MALME-3M melanoma; MDA-MB-231 breast; RXF 393 renal; SF-268 CNS; SF-295 CNS; SF-539 CNS; UACC-257 melanoma; M14 melanoma.
Holding throughout (test): NCI-60 one-dose screen, 48 h (100 = growth as untreated, 0 = no growth, -100 = all killed)
Common to all, as to conditions: 10 µM unless noted

As to `CC1=NC(=S)NC(c2ccccc2)/C1=C1/CC(c2ccccc2O)NN1` (stereo not given), the growth is 92.5% in the assay with NCI-H23 lung; 97% with NCI-H226 lung; 101% in the assay with NCI-H322M lung; 92.7% with HOP-62 NSCLC; 104% in the assay with NCI-H460 lung; 84.5% in the assay on HOP-92 NSCLC. Moreover, the growth in the assay on NCI-H522 lung was 96.3%; with A549/ATCC NSCLC it was 100%; in the assay on 786-0 renal, 100%; in the assay on COLO 205 colon, 105%; with DU-145 prostate it was 101%; in the assay with K-562 leukemia, 99.4%. Moreover, the growth with MALME-3M melanoma is 97.9%; in the assay with MDA-MB-231 breast it was 94.8%; in the assay with RXF 393 renal, 103%; with SF-268 CNS, 93.3%; in the assay with SF-295 CNS, 100%; with SF-539 CNS, 93.4%. Besides, the growth with UACC-257 melanoma is 107%; in the assay with M14 melanoma, 97.3%.
As to `N#CSCc1cc(Cl)c(CSC#N)cc1Cl`, the growth was 72.8% with NCI-H23 lung; 73.3% in the assay on NCI-H226 lung; 112% in the assay with NCI-H322M lung; 113% in the assay with HOP-62 NSCLC; 74.6% in the assay with NCI-H460 lung; 11.8% in the assay on HOP-92 NSCLC. Besides, the growth is 22.5% with NCI-H522 lung; 120% with A549/ATCC NSCLC; 71.4% in the assay on 786-0 renal; 61.6% with COLO 205 colon; 59.7% in the assay on DU-145 prostate; 29.2% in the assay on K-562 leukemia. Also, the growth with MALME-3M melanoma is 58%; with MDA-MB-231 breast, 57.6%; in the assay on RXF 393 renal, 34.3%; in the assay with SF-268 CNS, 63.3%; in the assay with SF-295 CNS it was 97.5%; in the assay on SF-539 CNS, 45.7%. For the same compound, the growth with UACC-257 melanoma was 103%; with M14 melanoma, 27.4%.
For the compound `CO[C@H]1/C=C/O[C@@]2(C)Oc3c(C)c(O)c4c(O)c(c5c(nc6cc(C)ccn65)c4c3C2=O)NC(=O)/C(C)=C\C=C\[C@H](C)[C@H](O)[C@@H](C)C(O)[C@@H](C)[C@H](OC(C)=O)[C@@H]1C` (stereo not given in full), the growth in the assay with NCI-H23 lung is 99.6%; in the assay on NCI-H226 lung, 96.1%; with NCI-H322M lung it was 97.4%; in the assay on HOP-62 NSCLC, 3.22% (active); with NCI-H460 lung, 114%; in the assay on HOP-92 NSCLC, 98.7%. Also, the growth is 91.1% in the assay with NCI-H522 lung; 104% with A549/ATCC NSCLC; 95.3% with 786-0 renal; 0.546% (active) in the assay with COLO 205 colon; 114% in the assay on DU-145 prostate; 95.3% in the assay on K-562 leukemia. Besides, the growth in the assay on MALME-3M melanoma is 93.4%; with MDA-MB-231 breast it was 104%; with RXF 393 renal, 111%; in the assay on SF-268 CNS, 102%; in the assay with SF-295 CNS it was 102%; with SF-539 CNS, 105%. In addition, the values for the growth with UACC-257 melanoma and in the assay with M14 melanoma were 106% and 94.4%, respectively.
For `O=C1/C(=C/c2cccc(Br)c2)COc2ccc(O)c(O)c21`, the growth in the assay on NCI-H23 lung was 17%; in the assay on NCI-H226 lung it was 83.4%; with NCI-H322M lung, 25.7%; with HOP-62 NSCLC, -30.8% (active); in the assay on NCI-H460 lung, 5.86% (active); with HOP-92 NSCLC it was -41.1% (active). Further, the growth is -67.6% (active) in the assay with NCI-H522 lung; 11.2% in the assay with A549/ATCC NSCLC; -86.9% (active) in the assay with 786-0 renal; 6.56% (active) with COLO 205 colon; -7.02% (active) in the assay on DU-145 prostate; 10.3% in the assay with K-562 leukemia. Also, the growth in the assay on MALME-3M melanoma was -44.9% (active); in the assay on MDA-MB-231 breast, -26.7% (active); in the assay with RXF 393 renal, -56.5% (active); in the assay with SF-268 CNS, -23.9% (active); in the assay on SF-295 CNS, 34.8%; with SF-539 CNS, -85.4% (active). Besides, the growth with UACC-257 melanoma was 10.9%; in the assay on M14 melanoma, -5.09% (active).
On to `COc1ccc(C(=O)/C=C/c2ccc(Cl)cc2)cc1S(N)(=O)=O`, for which the growth in the assay with NCI-H23 lung is 87.8%; in the assay with NCI-H226 lung it was 84.3%; in the assay with NCI-H322M lung, 29.1%; in the assay on HOP-62 NSCLC it was 53.6%; in the assay on NCI-H460 lung it was 65.8%; in the assay on HOP-92 NSCLC, -26.6% (active). In addition, the growth in the assay on NCI-H522 lung is 56.9%; with A549/ATCC NSCLC it was 54.5%; with 786-0 renal, -30.7% (active); in the assay with COLO 205 colon it was 60.6%; in the assay on DU-145 prostate, 90.8%; in the assay with K-562 leukemia, 3.05% (active). The growth with MALME-3M melanoma was 90.1%; with MDA-MB-231 breast, 65.8%; in the assay on RXF 393 renal, 97.4%; in the assay with SF-268 CNS it was 91.7%; with SF-295 CNS, 98.3%; in the assay on SF-539 CNS, 17.7%. Further, the results for the growth in the assay on UACC-257 melanoma and in the assay on M14 melanoma were 87.1% and -57.3% (active), respectively.
Turning to `COc1cc2c(cc1-c1c(C)noc1C)ncc1nc(C3CCOCC3)n(C3CCC(OC(F)F)CC3)c12` (stereo not given), the growth in the assay on NCI-H23 lung is 56.7%; in the assay with NCI-H226 lung, 67.9%; with NCI-H322M lung it was 52.4%; in the assay with HOP-62 NSCLC, 30.4%; in the assay on NCI-H460 lung, 72.6%; with HOP-92 NSCLC, 21.8%. Besides, the growth with NCI-H522 lung was 3.74% (active); in the assay with A549/ATCC NSCLC, 57.4%; in the assay with 786-0 renal, 51.8%; in the assay with COLO 205 colon, 22.6%; with DU-145 prostate, 73.2%; in the assay on K-562 leukemia it was 47.6%. Further, the growth was 44.1% in the assay with MALME-3M melanoma; 36.2% in the assay on MDA-MB-231 breast; 59% in the assay with RXF 393 renal; 64.9% with SF-268 CNS; 53.5% with SF-295 CNS; 56.6% in the assay on SF-539 CNS. Besides, the growth in the assay on UACC-257 melanoma is 47.7%; in the assay on M14 melanoma, 54.6%.
Turning to `NCCCCCNc1noc(Cc2c[nH]c3cc(Br)ccc23)n1`, the growth in the assay with NCI-H23 lung is 30.9%; in the assay with NCI-H226 lung, 61%; with NCI-H322M lung it was 33.4%; in the assay on HOP-62 NSCLC, 21.6%; with NCI-H460 lung, 12.8%; with HOP-92 NSCLC, 19.7%. For the same compound, the growth in the assay with NCI-H522 lung was -38.3% (active); with A549/ATCC NSCLC, 24.6%; in the assay with 786-0 renal, 43.2%; in the assay with COLO 205 colon it was -0.719% (active); with DU-145 prostate, 2.36% (active); in the assay with K-562 leukemia it was 14.3%. Also, the growth was 13.5% in the assay with MALME-3M melanoma; 51.2% with MDA-MB-231 breast; -11.5% (active) in the assay with RXF 393 renal; 54.1% in the assay with SF-268 CNS; 7.26% (active) in the assay on SF-295 CNS; -23% (active) in the assay on SF-539 CNS. Also, the growth in the assay with UACC-257 melanoma was 54.8%; in the assay on M14 melanoma, -26.3% (active).
Regarding `Cc1[nH]c(C(=O)Nc2ccccc2OC2CCNC2)c(Cl)c1Cl` (stereo not given), the growth with NCI-H23 lung is 87.1%; in the assay with NCI-H226 lung, 80.6%; in the assay with NCI-H322M lung it was 92.1%; in the assay with HOP-62 NSCLC, 78.7%; in the assay on NCI-H460 lung, 72.6%; with HOP-92 NSCLC, 72.6%. Moreover, the growth was 60.7% in the assay with NCI-H522 lung; 101% with A549/ATCC NSCLC; 68.9% in the assay on 786-0 renal; 83.5% in the assay with COLO 205 colon; 93.5% in the assay on DU-145 prostate; 52.2% in the assay on K-562 leukemia. The growth is 97.5% with MALME-3M melanoma; 54.4% in the assay on MDA-MB-231 breast; 76.8% in the assay on RXF 393 renal; 75.7% in the assay with SF-268 CNS; 95.5% with SF-295 CNS; 85.6% in the assay on SF-539 CNS. Besides, the growth in the assay on UACC-257 melanoma is 107%; with M14 melanoma it was 98.5%.
